Inconclusive results are not listed. Active and inactive are the calls of the source. The calls were made as follows, unless noted: active = hit-call score of the fitted dose curve at least 0.9, where 1 is the maximum; inactive = score below 0.9.

Broadly, the AC50 is the midpoint of the concentration-response curve, whichever way the signal moves.

Assay [1] concerns the target Nucleoli Translocation, AR (gene 367) (UniProt P10275). The assay can be described thus: UPITT_HCI_U2OS_AR_TIF2_Nucleoli_Antagonist: University of Pittsburgh U2OS Androgen Receptor-Transcriptional Intermediary Factor 2 (AR-TIF2) Antagonism High Content Imaging Assay for Nucleoli Translocation (AID 2283997; active = hit-call score of the fitted dose curve at least 0.9, where 1 is the maximum). An outline of the steps: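 Measured quantity was AR-RFP fluorescence localized to nucleoli in engineered U2OS cells also bearing TIF2-GFP, acquired on automated high-content imagers. Primary testing used 20 uM compound; actives were confirmed in triplicate wells.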

Assay [2] addresses Ratio of Nucleoli Translocation and Cytoplasm, AR (gene 367) (UniProt P10275). Kind of assay: UPITT_HCI_U2OS_AR_TIF2_Nucleoli_Cytoplasm_Ratio_Antagonist: University of Pittsburgh U2OS Androgen Receptor-Transcriptional Intermediary Factor 2 (AR-TIF2) Antagonism High Content Imaging Assay for Ratio of Nucleoli Translocation and Cytoplasm (AID 2283999; active = hit-call score of the fitted dose curve at least 0.9, where 1 is the maximum;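 also: antagonists lower the DHT-driven ratio of nucleolar to cytoplasmic red signal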). The essentials: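 Human osteosarcoma U2OS line, AR fused to RFP, coactivator TIF2 fused to GFP. Cpds 20 uM final, 0.2% DMSO (screen); 0.195–50 uM final, 0.5% DMSO (CRC). Endpoint: nucleoli/cytoplasm red signal ratio, DHT as baseline, loss-of-signal antagonist mode.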

For assay [3] the target is unchanged. The assay can be described thus: UPITT_HCI_U2OS_AR_TIF2_Nucleoli_Cytoplasm_Ratio_Agonist: University of Pittsburgh U2OS Androgen Receptor-Transcriptional Intermediary Factor 2 (AR-TIF2) Agonism High Content Imaging Assay for Ratio of Nucleoli Translocation and Cytoplasm (AID 2284000; active = hit-call score of the fitted dose curve at least 0.9, where 1 is the maximum;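 also: hits raise the red nucleolar to cytoplasm ratio above vehicle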). An outline of the steps:
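Read-out first: nucleolar-to-cytoplasm ratio of red (AR-RFP) signal, quantified by high-content imaging in U2OS cells co-expressing TIF2-GFP. Activity is scored as signal increase over DMSO. Single-point screening used 20 uM final (0.2% DMSO).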

Assay [4] can be described thus: CCTE_Harrill_HTTr_Viability_MCF7: CCTE's 6-hour Cell Viability Assessment for the High-Throughput Transcriptomics (HTTr) Platform, in MCF-7 cells cultured in DMEM + 10% fetal bovine serum, Harrill Lab (AID 2284010). An outline of the steps: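 Cells were dosed with chemicals in an eight-point dilution series, imaged 6 hours later for propidium iodide uptake, and the endpoint was analyzed by bidirectional fitting against DMSO as negative control.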

Assay [5] is described as follows: CCTE_Harrill_HTTr_CellCount_MCF7: CCTE's Cell Proliferation Assessment for the High-Throughput Transcriptomics (HTTr) Platform, Harrill Lab (AID 2284012; active = hit-call score of the fitted dose curve at least 0.9, where 1 is the maximum;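 also: count of Hoechst-stained nuclei per well by high-content imaging in MCF-7 cells; cells exposed to compound for six hours; intended direction is loss of nuclei count meaning fewer cells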). The essentials:
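Chemicals in eight-point dilution series are added to MCF-7 cells for six hours, nuclei are stained with Hoechst and imaged, and per-well nuclei counts are fitted in both directions relative to DMSO controls.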

Assay [6] is described as follows: CCTE_Shafer_MEA_acute_spike_number: CCTE's Neural Acute Assay for Total Number of Spikes, Shafer Lab (AID 2284008). An outline of the steps:
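Rat primary cortical neurons on 48-well MEA plates, DIV 13 or 15, at 37 C. 40 min baseline then 40 min with compound (0.03-40 uM); spikes detected at 8x rms noise, expressed as percent change from baseline.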

The nature of assay [7]: CCTE_Shafer_MEA_acute_firing_rate_mean: CCTE's Neural Acute Assay for Mean Firing Rate, Shafer Lab (AID 2284009).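 Also: analyzed for loss of signal so actives lower firing rate relative to DMSO.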 The essentials: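 Percent change in well-mean firing rate was derived from extracellular spikes detected at 8x rms noise (300-5000 Hz band-pass) before and after a 40-min compound exposure. Cultures were primary rat cortical neurons, tested at 0.03-40 uM.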
Assay [8] is described as follows: CCTE_Shafer_MEA_acute_burst_number: CCTE's Neural Acute Assay for Single-Electrode Bursts, Shafer Lab (AID 2284013). An outline of the steps:
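Spontaneous network activity of primary rat cortical neurons was recorded extracellularly on microelectrode arrays at 37 C, with 40-min periods before and during exposure to 0.03-40 uM compound on DIV 13 or 15.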

Assay [9] is described as follows: CCTE_Shafer_MEA_acute_burst_duration_mean: CCTE's Neural Acute Assay for Mean Burst Duration, Shafer Lab (AID 2284014).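 Also: hits are decreases in mean burst duration relative to DMSO controls.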 The essentials:
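Read-out is the per-well percent change in mean burst duration (first to last spike within a single-electrode burst) between 40-min recordings before and after compound. Cultures were primary rat cortical neurons on MEAs, dosed at 0.03-40 uM on DIV 13 or 15.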

Assay [10] is described as follows: CCTE_Shafer_MEA_acute_per_burst_spike_number_mean: CCTE's Neural Acute Assay for Average Number of Spikes Per Burst, Shafer Lab (AID 2284015).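 Also: hits are decreases in mean spikes per burst versus baseline.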 The essentials:
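We recorded spontaneous network firing of rat cortical neurons for 40 min before and 40 min during exposure to compound at 0.03-40 uM, at 37 C. Spikes were detected adaptively at 8x rms noise, and the change in average spikes per burst was fitted against DMSO.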

The nature of assay [11]: CCTE_Shafer_MEA_acute_interburst_interval_mean: CCTE's Neural Acute Assay for Mean Interburst Interval, Shafer Lab (AID 2284016).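 Also: percent change of mean interburst interval versus each well's own pre-dose baseline; curves fitted for decrease in interburst interval relative to DMSO.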 An outline of the steps:
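MEA recording of spontaneous network bursting in primary rat cortical cultures; mean interburst interval was compared before and after a 40-min compound exposure (0.03-40 uM) and expressed as percent change, relative to DMSO.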

Assay [12] in a line: CCTE_Shafer_MEA_acute_burst_percentage_mean: CCTE's Neural Acute Assay for Percentage of Spikes in a Burst, Shafer Lab (AID 2284017). An outline of the steps:
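Compounds were tested at 0.03-40 uM on primary rat cortical neuron networks grown over microelectrodes, with at least three wells per compound. Spontaneous firing was recorded for 40 min before and 40 min after dosing, and the change in burst percentage was computed per well.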

Assay [13] is described as follows: CCTE_Shafer_MEA_acute_burst_percentage_std: CCTE's Neural Acute Assay for Standard Deviation of Burst Percentage, Shafer Lab (AID 2284018).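 Also: fitted in the negative direction so actives lower burst percentage SD.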 An outline of the steps:
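Value is percent change from baseline in the across-electrode SD of spikes-in-bursts percentage, wells with >/= 10 active electrodes. Acute 40-min exposure to 0.03-40 uM on DIV 13 or 15 rat cortical cultures, recorded at 37 C after 40-min baseline.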

A short description of assay [14]: CCTE_Shafer_MEA_acute_per_network_burst_spike_number_mean: CCTE's Neural Acute Assay for Average Number of Spikes in a Network Burst, Shafer Lab (AID 2284019). The essentials: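 Read-out is mean spike count per network burst, taken as percent change between a 40-min pre-exposure and a 40-min post-exposure recording per well. Rat primary cortical neurons on MEAs at 37 C, DIV 13 or 15; compounds at 0.03-40 uM.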

Assay [15] addresses Retinoic acid receptor RXR-alpha (Homo sapiens) (UniProt P19793). Kind of assay: TOX21_TR_RXR_BLA_Agonist_Followup_ratio: Tox21 Thyroid Hormone Receptor beta Retinoid X Receptor alpha (RXRa) Agonism Beta-lactamase (BLA) Follow-Up Assay, Ratio (AID 2283968; active = hit-call score of the fitted dose curve at least 0.9, where 1 is the maximum). The essentials:
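HEK293T RXRa-bla, qHTS; cpd 11-pt conc. in triplicate, 16 h 37C/5% CO2; CCF4-AM 2 h RT; ratio 460:530 nm; agonist direction vs DMSO; 9-cis retinoic acid as positive control.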

Assay [16] can be described thus: TOX21_TR_RXR_BLA_Agonist_Followup_viability: Viability Assessment in the Tox21 Thyroid Hormone Receptor beta Retinoid X Receptor alpha (RXRa) Agonism Beta-lactamase (BLA) Follow-Up Assay (AID 2283970; active = hit-call score of the fitted dose curve at least 0.9, where 1 is the maximum). An outline of the steps: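 Cells: HEK293T RXRa-UAS-bla, 2,500/well; medium phenol red-free DMEM + 2% charcoal-stripped FBS; 16h, 37C/5% CO2; qHTS concentration series. Read: CellTiter-Glo luminescence (ATP); bidirectional fit, DMSO = baseline.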

The nature of assay [17]: CCTE_Harrill_HTTr_Apoptosis_MCF7: CCTE's 6-hour Apoptosis Assessment for the High-Throughput Transcriptomics (HTTr) Platform, in MCF-7 cells cultured in DMEM + 10% fetal bovine serum, Harrill Lab (AID 2284011). The essentials: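 MCF-7 cells in DMEM + 10% FBS exposed 6 h to chemicals over an eight-point dilution series. Caspase-3/7 activation imaged by high-content CellEvent Green staining; fitted bidirectionally versus DMSO.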

For a further assay, the system named is DIO1 (gene 1733). The assay can be described thus: CCTE_GLTED_hDIO1: CCTE's human Deiodinase 1 (DIO1) Inhibition Assay, Great Lakes Toxicology and Ecology Division (GLTED) Lab (AID 2283987; active = hit-call score of the fitted dose curve at least 0.9, where 1 is the maximum;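 also: isolated human DIO1 enzyme in a cell-free setup rather than cells; enzyme activity read as free iodide liberated from substrate via Sandell-Kolthoff colorimetry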). An outline of the steps:
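Cell-free human DIO1 enzyme incubated 3 h with test chemical; iodide freed from substrate then measured by Sandell-Kolthoff absorbance. Run in triplicate; loss of signal relative to DMSO taken as inhibition.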

Sequence of Nucleoli Translocation, AR (gene 367) (P10275 whole entry, looked up): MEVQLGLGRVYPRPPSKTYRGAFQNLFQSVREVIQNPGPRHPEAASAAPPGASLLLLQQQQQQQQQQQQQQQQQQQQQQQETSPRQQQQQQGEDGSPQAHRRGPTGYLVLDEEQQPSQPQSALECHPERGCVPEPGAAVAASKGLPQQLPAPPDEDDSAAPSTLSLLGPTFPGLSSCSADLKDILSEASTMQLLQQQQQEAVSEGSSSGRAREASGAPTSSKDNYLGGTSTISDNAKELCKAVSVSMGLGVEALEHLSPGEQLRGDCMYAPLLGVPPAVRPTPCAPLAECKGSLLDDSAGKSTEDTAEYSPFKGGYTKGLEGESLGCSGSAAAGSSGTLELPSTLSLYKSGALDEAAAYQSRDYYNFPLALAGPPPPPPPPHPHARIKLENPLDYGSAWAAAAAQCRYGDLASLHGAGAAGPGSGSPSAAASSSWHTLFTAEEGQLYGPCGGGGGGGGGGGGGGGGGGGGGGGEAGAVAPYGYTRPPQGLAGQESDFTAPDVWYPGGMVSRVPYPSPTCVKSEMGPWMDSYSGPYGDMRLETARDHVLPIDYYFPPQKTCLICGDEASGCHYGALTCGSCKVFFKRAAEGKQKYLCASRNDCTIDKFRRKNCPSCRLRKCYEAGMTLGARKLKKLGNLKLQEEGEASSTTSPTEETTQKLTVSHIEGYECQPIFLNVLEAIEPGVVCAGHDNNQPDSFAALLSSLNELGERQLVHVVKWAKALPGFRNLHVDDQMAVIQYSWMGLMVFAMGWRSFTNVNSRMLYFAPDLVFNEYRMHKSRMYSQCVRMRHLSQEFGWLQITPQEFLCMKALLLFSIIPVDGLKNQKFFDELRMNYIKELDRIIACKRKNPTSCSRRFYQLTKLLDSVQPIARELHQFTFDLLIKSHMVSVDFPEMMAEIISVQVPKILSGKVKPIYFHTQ
Sequence of Ratio of Nucleoli Translocation and Cytoplasm, AR (gene 367) (P10275 whole entry, looked up, the tested form may be a part): as the sequence (P10275 whole entry, looked up) above
Sequence of Retinoic acid receptor RXR-alpha (Homo sapiens) (P19793 whole entry, looked up): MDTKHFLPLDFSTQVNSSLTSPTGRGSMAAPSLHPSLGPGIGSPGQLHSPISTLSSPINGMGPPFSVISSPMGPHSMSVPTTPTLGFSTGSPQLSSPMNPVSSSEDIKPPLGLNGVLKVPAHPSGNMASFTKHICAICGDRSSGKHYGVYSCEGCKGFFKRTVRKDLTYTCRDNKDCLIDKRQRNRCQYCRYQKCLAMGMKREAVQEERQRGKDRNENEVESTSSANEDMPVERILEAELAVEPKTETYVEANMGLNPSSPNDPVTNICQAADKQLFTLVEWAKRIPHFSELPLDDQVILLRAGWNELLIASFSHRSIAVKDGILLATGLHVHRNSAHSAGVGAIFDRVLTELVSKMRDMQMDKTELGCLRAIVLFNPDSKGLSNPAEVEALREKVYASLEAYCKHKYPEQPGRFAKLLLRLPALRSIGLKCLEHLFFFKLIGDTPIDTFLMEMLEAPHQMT

`CC(=O)C1(C)CC2=C(CCCC2(C)C)CC1C` (stereo not drawn): the call in assay [1], in assay [2], in [3], in [4] and in assay [5] was inactive.
On to `CCOC(=O)[C@@H](C)Oc1ccc(Oc2nc3ccc(Cl)cc3o2)cc1`, for which the compound was called inactive in [1], in [2], in [3], in assay [4] and in assay [5].
Take `CC1(C)CCC[C@]2(C)[C@H]3CCO[C@]3(C)CC[C@@H]12`: the result in [6], in [7], in assay [8], in [9], in assay [10] and in assay [11] was inactive. Also, the outcome in assay [12], in assay [13] and in assay [14] was inactive.
`O=Cc1ccccc1S(=O)(=O)O`: the result in [15] and in [16] was inactive.
As for `Nc1ccc(N)c2c1C(=O)c1ccccc1C2=O`, the result in assay [1], in [2] and in [3] was inactive.
For the compound `C=CC(C)(O)CCC=C(C)C` (stereo not drawn), the call in [6], in assay [7], in [4], in assay [17], in [8] and in [9] was inactive. Besides, the compound was called inactive in [10], in assay [12], in [13] and in assay [14]. In addition, the AC50 in assay [11] was 15 µM (active).
Consider `CCCCCCCCCCCCCCN(CCO)CCO`, for which, in the assay on DIO1 (gene 1733), the AC50 is 30.6 µM (active).
Regarding `CC1CCC(C(C)C)C(O)C1` (stereo not drawn), the call in assay [1], in [2], in assay [4] and in assay [5] was inactive.
Take `CC(C)NCC(O)COc1ccc(CC(N)=O)cc1` (stereo not drawn): the result in assay [4] and in assay [17] was inactive.
In the case of `COCCOCCOCCO`, the result in assay [4] and in assay [17] was inactive.
As for `CN(c1nccc(=O)[nH]1)C1CCN(c2nc3ccccc3n2Cc2ccc(F)cc2)CC1`, the result in assay [4] was inactive.
Regarding `Brc1ccc(Br)c(Br)c1`, the outcome in [4] and in [17] was inactive.
With `Cc1ncc([N+](=O)[O-])n1CCO`, the outcome in assay [4] and in assay [17] was inactive.
Take `O=C1c2ccccc2C(=O)c2c(O)ccc(O)c21`: the result in assay [4], in assay [17] and in assay [5] was inactive.
For the compound `Nc1ccn([C@H]2CS[C@@H](CO)O2)c(=O)n1`, the outcome in assay [4], in [17] and in assay [5] was inactive.
Take `O=C(O)c1cccnc1C(=O)O`: the outcome in [4], in assay [17] and in [5] was inactive.
For the compound `Cc1ccc(-c2ccccc2)cc1`, the outcome in assay [4], in [17] and in [5] was inactive.
As for `C=CC(=O)OCCCC`, in [4], the result was inactive.
As to `COc1cc([C@@H]2c3cc4c(cc3[C@@H](O[C@@H]3O[C@@H]5CO[C@@H](C)O[C@H]5[C@H](O)[C@H]3O)[C@H]3COC(=O)[C@H]23)OCO4)cc(OC)c1O`, the outcome in assay [4], in assay [17] and in [5] was inactive.
Turning to `Nc1ccccc1[N+](=O)[O-]`, the result in assay [4] and in assay [17] was inactive.
Turning to `CCCN(CCC)S(=O)(=O)c1ccc(C(=O)O)cc1`, the result in assay [4] and in assay [17] was inactive.
With `CC1(C)O[C@@H]2[C@@H](CO[C@@]3(COS(N)(=O)=O)OC(C)(C)O[C@@H]23)O1`, the outcome in assay [4], in assay [17] and in [5] was inactive.
As to `O=C(O)CCCCCCCCC(=O)O`, the result in assay [4] and in assay [17] was inactive.
`[O-]n1ccccc1=S.[O-]n1ccccc1=S.[Zn+2]`: the outcome in assay [4] and in [17] was inactive. For the same compound, in assay [5], the AC50 was 50 µM (active).
In the case of `C=CCOC(=O)CCCCCC`, the outcome in assay [4], in assay [17] and in assay [5] was inactive.
As for `C[C@H]1C[C@@H](O)CC(C)(C)C1`, the outcome in assay [4], in assay [17] and in assay [5] was inactive.
Consider `CC1(C)C2=CCCC(C)(C)[C@]23CC[C@H]1C3`, for which the result in assay [4] and in assay [17] was inactive.
As to `COC(=O)c1ccc(C)cc1C1=NC(C)(C(C)C)C(=O)N1` (stereo not drawn) (tested in a mixture with another compound), the outcome in assay [4] was inactive.
For `CCCC1O[C@@H]2C[C@H]3[C@@H]4CCC5=CC(=O)C=C[C@]5(C)[C@H]4[C@@H](O)C[C@]3(C)[C@]2(C(=O)CO)O1` (stereo partly drawn), the result in assay [4], in [17] and in assay [5] was inactive.
With `CCOC(=O)C(C#N)=C(c1ccccc1)c1ccccc1`, the outcome in assay [6], in assay [7], in assay [8], in assay [9], in [10] and in assay [11] was inactive. Further, the result in assay [12], in [13] and in assay [14] was inactive.
Turning to `c1ccc2[nH]cnc2c1`, the outcome in [4], in assay [17] and in [5] was inactive.
In the case of `CC1(C)O[C@@H]2C[C@H]3[C@@H]4CCC5=CC(=O)C=C[C@]5(C)[C@@]4(F)[C@@H](O)C[C@]3(C)[C@]2(C(=O)CO)O1`, the outcome in assay [4] and in [17] was inactive.
`O=c1[nH]c(=O)c2cn[nH]c2[nH]1`: the result in assay [4], in assay [17] and in assay [5] was inactive.
Consider `OCCc1ccccc1`, for which the outcome in [4], in assay [17] and in [5] was inactive.
As to `O=CCc1ccccc1`, the outcome in assay [4], in assay [17] and in [5] was inactive.
For `O=P(O)(O)O`, the result in assay [4], in [17] and in assay [5] was inactive.
`CCOC(=O)c1ccc(N)cc1`: the outcome in assay [4] was inactive.
On to `CC1=CC[C@@]23C[C@@H]1C(C)(C)[C@@H]2CC[C@H]3C`, for which the result in [4] and in assay [17] was inactive.

Source of the values: PubChem BioAssay (EPA / NIEHS).
